# Laboratory results from the supplement of paper PMC3545927.
# Some of the results follow. How many sequences the whole screen found active is unknown.
# Biological target: furin, P09958
# Experiment: furin cleavage Z-score vs untreated control; higher = more cleavage, active = 3.5 or more, inactive = 1 or less, 8 variable residues between constant flanks
# Method in brief: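 Reactions of 0.01 ml ran for 7.5, 15 or 30 min in 50 mM HEPES pH 7.5 with CaCl2 and NaCl, at 1:10 enzyme:substrate. In them, purified furin acted on bead-held 8-mer peptides fused to a cDNA oligonucleotide. The cleavage Z-score was obtained by lowess-adjusting log sequencing counts of released DNA against furin-free reactions and scaling by median absolute deviation.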
# Chain of furin, P09958 (P09958 whole entry): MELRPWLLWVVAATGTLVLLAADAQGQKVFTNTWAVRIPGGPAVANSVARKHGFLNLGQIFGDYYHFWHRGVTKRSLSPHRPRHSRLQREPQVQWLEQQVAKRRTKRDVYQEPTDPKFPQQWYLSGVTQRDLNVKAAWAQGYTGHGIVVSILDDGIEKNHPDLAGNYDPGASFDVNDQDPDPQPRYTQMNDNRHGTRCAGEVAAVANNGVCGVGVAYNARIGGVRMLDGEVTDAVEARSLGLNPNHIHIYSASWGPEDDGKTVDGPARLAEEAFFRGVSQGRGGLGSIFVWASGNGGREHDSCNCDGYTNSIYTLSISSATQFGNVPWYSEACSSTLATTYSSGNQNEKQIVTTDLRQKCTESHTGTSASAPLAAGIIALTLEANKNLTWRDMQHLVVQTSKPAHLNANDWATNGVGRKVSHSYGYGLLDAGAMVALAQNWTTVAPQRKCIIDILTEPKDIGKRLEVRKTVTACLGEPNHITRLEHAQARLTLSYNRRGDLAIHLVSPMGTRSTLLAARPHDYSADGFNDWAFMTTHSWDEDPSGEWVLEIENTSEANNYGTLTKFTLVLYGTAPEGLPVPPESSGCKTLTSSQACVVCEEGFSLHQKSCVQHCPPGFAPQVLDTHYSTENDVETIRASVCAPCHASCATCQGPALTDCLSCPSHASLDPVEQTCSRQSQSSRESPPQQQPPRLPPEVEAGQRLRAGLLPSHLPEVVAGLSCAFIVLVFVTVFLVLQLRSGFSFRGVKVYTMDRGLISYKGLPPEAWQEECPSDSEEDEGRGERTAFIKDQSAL
Sequence,furin cleavage Z-score (7.5 min),furin cleavage Z-score (15 min),furin cleavage Z-score (30 min)
CAKEECSQHLAGNASASA [HC1674],0.0836 (inactive),-0.555 (inactive),1.98
CARYKRHFKLAGNASASA [FS-2848],1.05,2.24,5.27 (active)
CARYKRWRKHAGNASASA [FS-2112],4.44 (active),6.03 (active),5.36 (active)
CARYKRPGLPAGNASASA [FS-2849],-0.56 (inactive),0.396 (inactive),1.9
CALETFWAKHAGNASASA [HC1039],-0.932 (inactive),-0.375 (inactive),0.0766 (inactive)
CATMPCSGSWAGNASASA [HC1846],-0.28 (inactive),-1.3 (inactive),-0.468 (inactive)
CARARRFSGLAGNASASA [FS-1683],-0.486 (inactive),-0.258 (inactive),0.853 (inactive)
CARARRPHFDAGNASASA [FS-1848],-1.25 (inactive),-0.201 (inactive),0.259 (inactive)
CARARRFAQIAGNASASA [FS-2644],1.75,2.84,5.09 (active)
CARARRFCRDAGNASASA [FS-2547],11.3 (active),11.2 (active),8.57 (active)
CARARRHAADAGNASASA [FS-2648],12.4 (active),14.4 (active),8.89 (active)
CAGCGRICRDAGNASASA [FS-1455],1.57,3.73 (active),3.06
CAMSADLEVVAGNASASA [HC985],-0.119 (inactive),0.307 (inactive),-0.651 (inactive)
CALDCEIYGAAGNASASA [HC1592],-0.215 (inactive),-0.505 (inactive),-1.05 (inactive)
CAFNSSGCPEAGNASASA [HC384],-0.864 (inactive),-1.69 (inactive),-0.153 (inactive)
CAAILSPGALAGNASASA [HC1103],0.122 (inactive),-1.5 (inactive),-0.137 (inactive)
CAIMTCMSADAGNASASA [HC983],-1.36 (inactive),0.0813 (inactive),-2.62 (inactive)
CADSHYQDVLAGNASASA [HC1401],-0.596 (inactive),-0.846 (inactive),0.188 (inactive)
CADPEVVTSTAGNASASA [HC2299],-0.751 (inactive),-0.261 (inactive),-0.557 (inactive)
CAEVVTSPWVAGNASASA [HC2219],-0.287 (inactive),-0.0163 (inactive),0.0529 (inactive)
CAEVKCHRPSAGNASASA [HC2354],0.191 (inactive),-0.204 (inactive),1.45
CARARRHSDGAGNASASA [FS-2480],6.39 (active),6.07 (active),5.39 (active)
CAKVVILDSFAGNASASA [HC1285],-0.496 (inactive),-1.22 (inactive),-0.351 (inactive)
CAASRGNHVSAGNASASA [HC1122],1.32,0.577 (inactive),1.1

Sequence,furin cleavage Z-score (7.5 min),furin cleavage Z-score (15 min),furin cleavage Z-score (30 min)
CAKVLRSRRSAGNASASA [FS-1353],3.74 (active),4.72 (active),3.35
CAASRVSRRSAGNASASA [FS-979],5.49 (active),7.22 (active),5.62 (active)
CAIALRLRRSAGNASASA [FS-32],1.01,0.68 (inactive),0.673 (inactive)
CAHSRRSRRSAGNASASA [DV5],12.2 (active),12.3 (active),9.14 (active)
CASPRDARRSAGNASASA [FS-1614],-1.33 (inactive),-1.24 (inactive),-1.6 (inactive)
CAHPRRSRRSAGNASASA [FS-932],8.18 (active),9.38 (active),7.97 (active)
CAYPYRLWHYAGNASASA [HC466],-1.33 (inactive),-2.06 (inactive),0.263 (inactive)
CASTPCSTHLAGNASASA [HC2538],-0.715 (inactive),0.257 (inactive),-0.443 (inactive)
CAYCWHYPPKAGNASASA [HC403],1.04,0.468 (inactive),2.44
CAHSRTIKRSAGNASASA [FS-1632],5.07 (active),6.15 (active),6.19 (active)
CATTPCSYSWAGNASASA [HC1889],-2.07 (inactive),0.349 (inactive),1.53
CAGFHRRARAAGNASASA [FS-239],4.46 (active),3.84 (active),4.12 (active)
CAGNEGCGWAAGNASASA [HC204],-0.525 (inactive),-0.206 (inactive),-0.116 (inactive)
CAGPRLGVRAAGNASASA [HC181],-1.03 (inactive),0.21 (inactive),-0.871 (inactive)
CAGNRRRARAAGNASASA [FS-126],9.62 (active),8.76 (active),7.27 (active)
CAQDVLKEVKAGNASASA [HC1403],-1.57 (inactive),-2.35 (inactive),-1.62 (inactive)
CAITAEAAGRAGNASASA [HC1251],0.707 (inactive),-1.39 (inactive),-1.45 (inactive)
CARQRRGCFRAGNASASA [FS-2446],1.29,2.53,4.76 (active)
CARDRRGCFAAGNASASA [FS-2253],-0.438 (inactive),-0.0621 (inactive),0.916 (inactive)
CARQRREMVAAGNASASA [FS-2589],4.84 (active),5.77 (active),5.19 (active)
CARQRRPTGPAGNASASA [FS-2511],-1.58 (inactive),-0.922 (inactive),0.378 (inactive)
CARQRRGFHHAGNASASA [FS-2365],0.595 (inactive),4.95 (active),6.76 (active)
CARQRRGTGAAGNASASA [FS-2762],3.78 (active),4.54 (active),4.93 (active)
CARQRRLLAAAGNASASA [FS-3042],-1.14 (inactive),-0.921 (inactive),0.324 (inactive)
